Compound activity: PubChem BioAssay, several laboratories
Sampled rows, rich in hits. Any-hit rate of the full collection: about 1.8%.
TLR4-MyD88 BLA: inhibitors of TLR4-MyD88 association in cells, primary screen, cell-based, HeLa CL3-4, BLA complementation, FRET ratio. Toll-like receptor 4 (Homo sapiens) + Myeloid differentiation primary response protein …. HeLa CL3-4 TLR4/MyD88 BLA complementation. inhibition, % at 8.4 µM. hit rate 0.18% among 200,000. AID 861, 2007; in the data active = inhibition above about 25%;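 also: 0% = vehicle and 100% = reference inhibitor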
Mcl1-Bid inh: Mcl-1/Bid binding inhibitors, primary screen, biochemical, TR-FRET, 1536-well | Induced myeloid leukemia cell differentiation protein Mcl-1 (Homo sapiens), Q07820 | TR-FRET Mcl-1/Bid-Dy647 peptide binding | inhibition, % at 21.7 µM | hit rate 0.97% among 220,000 | AID 1021, 2008;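 active = compounds that cut the binding signal by more than half at the single screening dose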;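 also: His-tagged Mcl-1 with europium anti-His antibody binding Bid BH3 peptide; 0% = Mcl-1 plus peptide wells and 100% = peptide-only wells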
Target sequence (Q07820 whole entry, looked up): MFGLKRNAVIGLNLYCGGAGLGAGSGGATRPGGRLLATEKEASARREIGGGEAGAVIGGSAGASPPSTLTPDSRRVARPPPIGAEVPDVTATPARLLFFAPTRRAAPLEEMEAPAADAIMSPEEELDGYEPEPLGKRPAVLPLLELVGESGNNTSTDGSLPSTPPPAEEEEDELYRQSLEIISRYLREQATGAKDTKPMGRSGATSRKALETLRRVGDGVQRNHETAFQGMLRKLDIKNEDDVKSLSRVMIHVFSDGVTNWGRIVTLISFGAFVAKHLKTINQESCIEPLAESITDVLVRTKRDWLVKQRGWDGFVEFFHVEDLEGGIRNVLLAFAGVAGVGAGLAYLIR
Bim-Mcl-1: inhibitors of Bim peptide binding to Mcl-1, primary screen, biochemical, bead-based flow cytometry, multiplex; Induced myeloid leukemia cell differentiation protein Mcl-1 (Homo sapiens), Q07820; Bim peptide-Mcl-1 binding; inhibition, % at 10 µM; hit rate 0.1% among 190,000; AID 1009, 2008; in the data active = inhibition above about 40%;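 also: 0% = no compound tracer wells and 100% = peptide blocker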
Mcl1 Noxa PPI: Mcl-1/Noxa binding inhibitors, primary screen, biochemical, TR-FRET, 1536-well | TR-FRET Mcl-1/Noxa peptide binding, 2 h | inhibition, % at 21.7 µM | hit rate 1.5% among 220,000 | AID 1022, 2008;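 active = compounds that cut the protein-peptide binding signal by more than 50% relative to plate controls in a single-dose test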;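 also: His-tagged Mcl-1 with rhodamine Noxa BH3 peptide and terbium anti-His antibody; 0% = Mcl-1 plus Noxa peptide wells and 100% = peptide-only wells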
TLR9-MyD88 inh: inhibitors of TLR9-MyD88 association in cells, primary screen, cell-based, CHO, BLA complementation, fluorescence. Toll-like receptor 9 (Homo sapiens) + Myeloid differentiation primary response protein …. CCF4 FRET ratio. inhibition, % at 4.98 µM. hit rate 0.21% among 340,000;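 active = inhibition above the mean over all tested compounds plus 3 SD, cut at about 21% in these data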;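 also: 0% = DMSO only wells and 100% = clavulanate BLA inhibitor control wells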
NOD2 RIPK2 PPI: NOD2-RIPK2 binding disruptors in cells, primary screen, fluorescence, CHO cells, BLA complementation; AID 624267, 2012; inhibition, % at 4.98 µM; CCF4 ratio; hit rate 0.38% among 360,000; Receptor-interacting serine/threonine-protein kinase 2 (Homo sapiens), O43353; in the data active = inhibition above about 21%;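 also: 0% = vehicle only and 100% = reference blocker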
Active calls of the source: *.

What do the screens show for `O=C(/C=C/c1ccco1)NC(=S)Nc1cccc(-c2nc3ccccc3o2)c1`?
TLR4-MyD88 BLA: -8; Mcl1-Bid inh: 65*; Bim-Mcl-1: 0; TLR9-MyD88 inh: -2; NOD2 RIPK2 PPI: -2

How did CCCN(CCC)CC(O)Cn1cc(/C=C/C(=O)c2ccccc2)c2ccccc21 (stereo not drawn) do in these assays?
TLR4-MyD88 BLA: 9; Mcl1-Bid inh: -32; Bim-Mcl-1: -2; Mcl1 Noxa PPI: 19; TLR9-MyD88 inh: 2; NOD2 RIPK2 PPI: 12

What do the screens show for `CN(CC(=O)NCC(=O)Nc1ccc(F)cc1)C1CCS(=O)(=O)C1` (stereo not drawn)?
TLR9-MyD88 inh: 5; NOD2 RIPK2 PPI: -10

How did COc1cccc(COC(=O)c2ccc3c(=O)n4c(nc3c2)CCC4)c1OC do in these assays?
TLR9-MyD88 inh: -4; NOD2 RIPK2 PPI: -19

What do the screens show for `CCCSc1cc(NCCOC(C)=O)c([N+](=O)[O-])c2nonc12`?
TLR4-MyD88 BLA: -6; Mcl1-Bid inh: -12; Bim-Mcl-1: -3; Mcl1 Noxa PPI: -1; TLR9-MyD88 inh: -1; NOD2 RIPK2 PPI: -2

What do the screens show for `COc1cc(/C=N/NC(=O)C2c3ccccc3Oc3ccccc32)ccc1O`?
TLR4-MyD88 BLA: 6; Mcl1-Bid inh: 10; Bim-Mcl-1: 13; Mcl1 Noxa PPI: 79*; TLR9-MyD88 inh: 3; NOD2 RIPK2 PPI: 1

How did CC1C(c2ccccc2)N(C)CCC12NC(=O)NC2=O (stereo not drawn) do in these assays?
TLR4-MyD88 BLA: 8; Mcl1-Bid inh: 88*; Bim-Mcl-1: 0; Mcl1 Noxa PPI: -17; TLR9-MyD88 inh: 2; NOD2 RIPK2 PPI: -1

Results for CCCCn1c(=O)nc2n(-c3ccccc3)c3ccccc3cc-2c1=O ?
TLR4-MyD88 BLA: -2; Mcl1-Bid inh: 64*; Bim-Mcl-1: 0; Mcl1 Noxa PPI: 5; TLR9-MyD88 inh: 7; NOD2 RIPK2 PPI: -4

How did O=C(Nc1ccc2c(c1)OCO2)c1cc2ncc(Br)cn2n1 do in these assays?
TLR4-MyD88 BLA: -12; Mcl1-Bid inh: -58; Bim-Mcl-1: 3; Mcl1 Noxa PPI: 58*; TLR9-MyD88 inh: -6; NOD2 RIPK2 PPI: 0

Results for C=CCc1cc(Cl)ccc1OCCOCCNC(C)CC (stereo not drawn) ?
TLR4-MyD88 BLA: 11; Mcl1-Bid inh: 40; Bim-Mcl-1: -1; Mcl1 Noxa PPI: 33; TLR9-MyD88 inh: 6; NOD2 RIPK2 PPI: 4

How did CCCOc1cc(N)ccc1C(=O)OCCN(CC)CC do in these assays?
TLR9-MyD88 inh: -5; NOD2 RIPK2 PPI: -12

How did CCOc1ccc(C(=O)NC(=S)Nc2ccccc2N2CCC(C)CC2)cc1[N+](=O)[O-] do in these assays?
TLR4-MyD88 BLA: 0; Mcl1-Bid inh: -22; Bim-Mcl-1: -1; Mcl1 Noxa PPI: 0; TLR9-MyD88 inh: 0; NOD2 RIPK2 PPI: 4

How did COc1ccccc1CNC(=O)CC(NS(=O)(=O)c1ccc(C)cc1)c1ccco1 (stereo not drawn) do in these assays?
TLR4-MyD88 BLA: -3; Mcl1-Bid inh: 92*; Bim-Mcl-1: 0; Mcl1 Noxa PPI: 19; TLR9-MyD88 inh: 1; NOD2 RIPK2 PPI: -10

What do the screens show for `O=S(=O)(c1ccc(Oc2ccc(-c3nnco3)cc2)nc1)N1CCC(Cc2ccccc2)CC1`?
TLR4-MyD88 BLA: 11; Mcl1-Bid inh: 59*; Bim-Mcl-1: -1; Mcl1 Noxa PPI: -75; TLR9-MyD88 inh: -12; NOD2 RIPK2 PPI: 4

What do the screens show for `Cc1ccn2c(Nc3ccc4c(c3)OCO4)c(-c3ccc(O)cc3)nc2c1`?
Mcl1-Bid inh: -98; Mcl1 Noxa PPI: 51*; TLR9-MyD88 inh: 3; NOD2 RIPK2 PPI: -5

Results for COc1ccc(OC)c(NC(=O)CCN2CC(C)CC(C)C2)c1 (stereo not drawn) ?
TLR9-MyD88 inh: -8; NOD2 RIPK2 PPI: 0

How did CCN(CC)c1ccc(NC(=O)Cn2ncc3c(C)n(Cc4ccccc4F)c(C)c3c2=O)c(C)c1 do in these assays?
TLR4-MyD88 BLA: 1; Mcl1-Bid inh: 65*; Bim-Mcl-1: 3; Mcl1 Noxa PPI: 64*; TLR9-MyD88 inh: 10; NOD2 RIPK2 PPI: -4
